This is an account of results in PubChem BioAssay AID1672 (Johns Hopkins Ion Channel Center, 2009).

Each structure is given as a SMILES string. Among all 310,000 compounds or so, about 2,600 (0.84%) were called active. This is one part of a sample in which actives are shown more often than they occur.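 Rule for the calls: active = fluorescence ratio B-score at or below minus 3 SD of library scores, with starting-brightness B-score within 2 SD (cut at about -4.2 in these data); inactive = the rest.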

Chain of Inward rectifier potassium channel 2 (Mus musculus) (P35561 whole entry, looked up): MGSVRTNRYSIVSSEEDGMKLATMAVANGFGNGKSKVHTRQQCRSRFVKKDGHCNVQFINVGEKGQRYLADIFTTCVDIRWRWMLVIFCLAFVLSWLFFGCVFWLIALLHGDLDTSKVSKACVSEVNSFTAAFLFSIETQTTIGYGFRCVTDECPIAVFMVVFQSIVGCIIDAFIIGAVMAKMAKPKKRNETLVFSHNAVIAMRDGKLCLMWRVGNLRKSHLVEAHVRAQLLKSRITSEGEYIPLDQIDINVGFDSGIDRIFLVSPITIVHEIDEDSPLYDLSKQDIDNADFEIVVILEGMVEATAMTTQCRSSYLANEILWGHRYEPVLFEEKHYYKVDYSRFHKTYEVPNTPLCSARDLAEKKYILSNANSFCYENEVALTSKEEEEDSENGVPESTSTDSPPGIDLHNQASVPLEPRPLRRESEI

The assay has as its target Inward rectifier potassium channel 2 (Mus musculus) (UniProt P35561). In words: inhibitors of mouse Kir2.1 inward-rectifier potassium channel (AID 1672).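 Note: channel flux triggered by added potassium and thallium sulfate stimulus; B-score of peak minus minimum fluorescence over baseline after thallium stimulus; more negative B-score means stronger Kir2.1 block with less thallium influx.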 The following applies: HEK293-Kir2.1, FluxOR thallium flux fluorescence; at 10 µM; stronger effect = lower value.
Take `CC1(C)Oc2ccc3ccc(=O)oc3c2/C(=N/O)C1=O`: the B-score was -3.77 (inactive).

As to `CC1(C)NC(=O)N(CCOc2cccc(Oc3ccccc3)c2)C1=O`, the B-score is -4.68 (active).

On to `O=C(N/N=C/c1cc(Br)c(O)c([N+](=O)[O-])c1)C(O)(c1ccccc1)c1ccccc1`, for which the B-score is 1.06 (inactive).

Turning to `CCN(CC(=O)Nc1cc(Cl)ccc1C)C(=O)CSCc1ccc(C)cc1`, the B-score is -4.45 (active).

For the molecule `C=CCSc1nnc2c(n1)-c1cccc3cccc-2c13`, the B-score is 1.16 (inactive).

In the case of `Cc1ccc(OCc2nc3ccccc3n2C)cc1`, the B-score was -0.43 (inactive).

For `Cc1cc(OCCN2CCCC2)cc(C(C)C)c1`, the B-score was -4.28 (active).

As to `O=C(Nc1ccccc1Cl)/C(Cl)=C(\Cl)S(=O)c1ccccc1` (centres undefined), the B-score is -14.3 (active).

On to `CN(C)C(CNC(=O)c1cccc(S(=O)(=O)Nc2ccc(Br)cc2)c1)c1ccco1` (centres undefined), for which the B-score is 0.84 (inactive).

As to `CC(C)N(C(=O)c1ccc(-c2ccccc2F)cc1)C(C)C`, the B-score is -0.06 (inactive).

On to `CCC(C)N(C(=O)CSc1ncnc2c1cnn2-c1ccccc1)C1CCS(=O)(=O)C1` (centres undefined), for which the B-score was 0.08 (inactive).

With `O=[N+]([O-])c1ncc(Br)cc1Nc1ccccc1`, the B-score is 0.16 (inactive).

On to `Cn1c(SCC(=O)c2ccccc2)ncc(C(=O)Nc2ccc(F)cc2)c1=O`, for which the B-score was 1.98 (inactive).

As for `COc1ccc(Cl)cc1NC(=O)CN1CCN(C(=O)N2CCOCC2)CC1`, the B-score was -2.11 (inactive).

As to `O=C(c1ccc(OC2CCN(C/C=C/c3ccc(F)cc3)CC2)cc1)N1CCCCC1`, the B-score was -2.2 (inactive).

For `CN(C)CCOCCOc1ccc(Cl)c2ccccc12`, the B-score was -5.07 (active).

In the case of `O=C(CNC(=O)C12CC3CC(CC(C3)C1)C2)OCC(=O)N1CCCCC1`, the B-score was 1.97 (inactive).

As to `Cc1ccccc1NC(=O)COc1cccc2c1CCNC2=O`, the B-score was -0.1 (inactive).

For `COc1ccccc1NC(=O)C(C)OC(=O)c1ccc(-n2cnnn2)cc1` (centres undefined), the B-score is 1.19 (inactive).

For the molecule `CSc1ccc(CN2C(=O)NC3(CCCCCC3)C2=O)cc1`, the B-score is 1.22 (inactive).

With `Cc1nnc(SCC(=O)N2CCOCC2)[nH]c1=O`, the B-score is -0.42 (inactive).

Regarding `CC1CCc2[nH]c3ccc(C(=O)N(C)CC(=O)Nc4cccc(F)c4)cc3c2C1` (centres undefined), the B-score was -0.84 (inactive).

Consider `O=C(O)CN1CCN(C(c2ccccc2)c2ccccc2)CC1`, for which the B-score is 0.58 (inactive).

In the case of `CCOc1cc(N2CCOCC2)c(OCC)cc1NC(=O)COc1cccc(Cl)c1`, the B-score was -0.59 (inactive).

Turning to `Cc1cc(C)c(C)c(S(=O)(=O)Nc2cccnc2)c1C`, the B-score is -0.73 (inactive).

For the molecule `COc1cccc(NC(=O)CSc2nccn(-c3ccc4c(c3)OCCO4)c2=O)c1`, the B-score is -0.69 (inactive).

Turning to `COCC(C)NCc1cc(Br)ccc1OC` (centres undefined), the B-score was 1.7 (inactive).

Turning to `COc1ccc(C(CNCC(=O)Nc2ccccc2F)N(C)C)cc1` (centres undefined), the B-score was -0.53 (inactive).

On to `O=C(Nc1cnn(Cc2ccc(Cl)cc2)c1)C1CCCC1`, for which the B-score was -1.43 (inactive).

Turning to `Cc1ccc(C(=O)NC2CCCC(C)C2C)cc1S(=O)(=O)N1CCCCC1` (centres undefined), the B-score was -1.83 (inactive).

Turning to `Cc1ccc(CN2CCN(c3ccccc3Cl)CC2)o1`, the B-score was -1.98 (inactive).

As for `CCn1c(SC(C)C(=O)Nc2ccc(N3CCOCC3)cc2)nnc1-c1ccco1` (centres undefined), the B-score is -1.79 (inactive).

With `COc1ccccc1C(=O)N1CC2(C)CC1CC(C)(C)C2` (centres undefined), the B-score was -0.99 (inactive).

For `O=C(NCCc1ccco1)C(=O)NCCC1CCCCN1S(=O)(=O)c1ccccc1` (centres undefined), the B-score was -0.4 (inactive).

As to `CCOC(=O)C1Nc2ccc(C(F)(F)F)cc2C2C=CCC12` (centres undefined), the B-score was 1.69 (inactive).

Turning to `Cc1ccc2nc(NC(=O)CSc3nc(=O)n(CCCN(C)C)c4c3CCC4)sc2c1`, the B-score was -4.83 (active).

In the case of `Cc1ccc(C)c(CN2CCC(CNC(=O)Nc3ccc(C)c(F)c3)CC2)c1`, the B-score was -0.54 (inactive).

In the case of `c1ccc(-c2ccccc2OCCN2CCCCC2)cc1`, the B-score was -1.64 (inactive).

Turning to `COc1ccccc1C(CNC(=O)c1cccc(NS(=O)(=O)c2ccc(Br)cc2)c1)N(C)C` (centres undefined), the B-score is -1.8 (inactive).

Take `Cc1csc(NC(=O)CSc2nc(=O)n(CCCN(C)C)c3c2CCC3)n1`: the B-score was 1.14 (inactive).

In the case of `O=C(Nc1cccc(-c2cscn2)c1)C1CCN(Cc2ccsc2)CC1`, the B-score is -7.36 (active).

Consider `OCCNc1nc2ccccc2n1-c1ncnc2sc3c(c12)CCC3`, for which the B-score was -8.97 (active).

For `O=C(NC1CCN(Cc2ccccc2)CC1)c1c(F)cccc1F`, the B-score was 0.03 (inactive).

With `CCOc1ccccc1NS(=O)(=O)c1cc2c3c(c1)C(C)C(=O)N3CCC2` (centres undefined), the B-score was -0.71 (inactive).

With `O=C(CSc1nnc(-c2cccnc2)n1Cc1ccco1)c1ccc(Cl)c(Cl)c1`, the B-score was -0.81 (inactive).

`O=C(NCC1CC1)c1onc(CSc2ccccc2)c1C(=O)NCC1CC1`: the B-score is -0.33 (inactive).

For `O=C(NCCc1c[nH]c2ccccc12)c1cccc(Br)c1`, the B-score was -0.14 (inactive).

As for `COCCNC(=S)N(Cc1cccnc1)Cc1ccc(OC)c(OC)c1`, the B-score is -0.71 (inactive).

As to `COc1ccc(-c2csc3ncnc(N4CCN(S(=O)(=O)c5cccc(F)c5)CC4)c23)cc1`, the B-score is 0.02 (inactive).

For the molecule `CN(C)CCOC1c2ccccc2-c2ccccc21`, the B-score is 0.04 (inactive).

Take `O=C1[C@H]2[C@@H](c3ccc(F)cc3)N3C(=O)N(c4ccc(C(F)(F)F)cc4)C(=O)[C@@]3(Cc3ccccc3)[C@H]2C(=O)N1C1CCCCC1`: the B-score is -0.87 (inactive).

Regarding `COc1ccc2c(c1)C(C)=CC(C)(C)N2C(=O)Nc1ccccc1`, the B-score was -0.17 (inactive).

On to `Cc1nnc(SCC(=O)N2CCN(c3ccccc3)CC2)n1-c1ccccc1`, for which the B-score was 0.71 (inactive).

As for `COc1cc(-c2nnc(NC(=O)C3=COCCO3)o2)cc(OC)c1OC`, the B-score was 0.99 (inactive).

With `CCCc1nc(SCC(=O)Nc2ccc(S(=O)(=O)N(C)C)cc2)c2ccccc2n1`, the B-score is 0.71 (inactive).

Consider `CC(C)CN(C(=O)COC(=O)c1ccc2ccccc2c1)c1c(N)n(Cc2ccccc2)c(=O)[nH]c1=O`, for which the B-score was 1.03 (inactive).

Turning to `C#CCNC(=O)[C@H](Cc1ccc(C(=O)c2ccccc2)cc1)NC(=O)OC(C)(C)C`, the B-score is -2.31 (inactive).

Take `Cc1cc(C(=O)CSc2nc(N)cc(=O)[nH]2)c(C)n1CCc1ccc(Cl)cc1`: the B-score was -0.26 (inactive).

With `CCCCCCn1c(CN2CCCCC2)nc2c1c(=O)n(C)c(=O)n2C`, the B-score is -1.63 (inactive).

As to `Nc1ccc(C(=O)N2CCN(S(=O)(=O)c3ccc(Cl)cc3)CC2)cc1[N+](=O)[O-]`, the B-score is 0.63 (inactive).

For the molecule `O=C(c1ccc(Cl)s1)N(Cc1nnc(-c2ccccc2Cl)o1)C1CC1`, the B-score is 1.76 (inactive).

As to `Cc1ccc(NC(=S)N(CCCN2CCCC2)Cc2cccn2Cc2ccc(Cl)cc2)cc1`, the B-score was -8.85 (active).

With `CC1CN(C(=O)CCC(=O)NCCCN2CCC(Cc3ccccc3)CC2)c2cc(Cl)ccc2O1` (centres undefined), the B-score is -9.24 (active).

`COc1ccccc1CCC(=O)OCC(=O)N1CCN(S(=O)(=O)c2ccc(C)cc2C)CC1`: the B-score is -0.28 (inactive).

As for `CCC(=O)OCc1c(C(F)(F)F)nn(C)c1Oc1cccc(C(F)(F)F)c1`, the B-score is -6.22 (active).

With `COc1cccc(CN(C)CC(=O)Nc2sc3c(c2C#N)CCC3)c1`, the B-score is 1.34 (inactive).

As for `Cc1ccc(-c2cc(=O)[nH]c(NCc3ccccc3)n2)cc1`, the B-score was -1.96 (inactive).

For `O=C(NN1CCOCC1)c1cccc(F)c1`, the B-score is 0.11 (inactive).

On to `CC1(C)CC[C@]2(C(=O)O)CC[C@]3(C)C(=CCC4[C@@]5(C)CC[C@H](O)C(C)(C)C5[C@H](O)C[C@]43C)[C@@H]2C1` (some centres undefined), for which the B-score was -0.05 (inactive).

With `CCn1cc(CN2CCC(C(=O)Nc3cccc(-c4cccc(Cl)c4)c3)CC2)cn1`, the B-score was -6.62 (active).

As for `O=C(CCNC(=O)Cn1ccc2ccccc2c1=O)NCCC1=CCCCC1`, the B-score is -0.38 (inactive).

`Cc1ccc(-c2nc(CSCC(=O)NC3CCN(Cc4ccccc4)CC3)c(C)o2)cc1`: the B-score is -4.77 (active).

As for `CCN1CCN(CCNC(=O)c2ccc3c(c2)NC(=O)/C(=C\c2ccc(OC)c(OC)c2)S3)CC1`, the B-score was -0.6 (inactive).

In the case of `CSc1c(SCc2ccccc2)cnn(Cc2ccccc2)c1=O`, the B-score was -5.77 (active).

For `COc1ccc(NC(=O)CCC(=O)N2CCN(S(=O)(=O)c3ccc(C)cc3)CC2)c(OC)c1`, the B-score was -0.19 (inactive).

In the case of `O=C(Nc1ccccc1)N1CCN(Cc2ccccc2)CC1`, the B-score is 0.76 (inactive).

For the molecule `CCN(CC)CCOCCOc1ccc(Cl)c2ccccc12`, the B-score is -2.53 (inactive).

With `COc1ccc(/C=C/CN2CCCC(C(=O)c3cc(F)ccc3F)C2)cc1` (centres undefined), the B-score is -4.21 (active).

Take `COc1ccc(NC(=O)CSc2nnc(-c3cccs3)n2Cc2ccco2)cc1OC`: the B-score was 0.49 (inactive).

Consider `O=C(Nc1cc(Cl)ccc1N1CCOCC1)c1ccc(N2CCCC2=O)cc1`, for which the B-score is -0.11 (inactive).

Take `CCN(CC(=O)Nc1cccc(S(=O)(=O)N2CCCCC2)c1)Cc1ccccc1`: the B-score was -0.91 (inactive).

Turning to `COc1cc(/C=N/O)cc(Br)c1OCc1cccc(Cl)c1`, the B-score is -0.84 (inactive).

With `CC(=O)Nc1cccc(C(=O)OCC(=O)Nc2nnc(-c3ccccc3)o2)c1`, the B-score is -2.17 (inactive).

Regarding `CCOc1ccc(NC(=O)CN(C)C(=O)COc2cccc(CC)c2)cc1OCC`, the B-score is -1.11 (inactive).

In the case of `Clc1c(OCCCn2ccnc2)ccc2ccccc12`, the B-score was -7.14 (active).

For `COc1ccc(S(=O)(=O)N2CCCCC2)cc1NC(=O)COc1ccccc1`, the B-score is 0.95 (inactive).

On to `CCCCOc1ccc(CSC(=N)N)cc1[N+](=O)[O-]`, for which the B-score is -5.22 (active).

As to `CCCNC(=O)c1onc(CSc2ccc(F)cc2)c1C(=O)NC(C)C`, the B-score is -1.25 (inactive).

Take `COc1ccccc1-c1n[nH]c2c1[C@H](C)CC[C@H]2C(C)C`: the B-score is -5.83 (active).

Turning to `CC1(C)C/C(=N/Nc2ccc([N+](=O)[O-])cc2[N+](=O)[O-])C(C)(C)O1`, the B-score was -0.99 (inactive).

For `Cc1ccc(SCCN2C(=O)NC(C)(C)C2=O)cc1`, the B-score was 0.51 (inactive).

On to `COc1ccc(CCNc2cc(N3CCN(C(=O)c4ccccc4OC)CC3)ccc2[N+](=O)[O-])cc1OC`, for which the B-score was -0.2 (inactive).

Turning to `COc1ccc(C#Cc2c(-c3ccc(OC)cc3)oc3ccc(-c4ccc5c(c4)OCO5)cc23)cc1`, the B-score was 0.43 (inactive).

For the molecule `Clc1ccc(-c2cc(-c3ccccn3)on2)c(Cl)c1`, the B-score is 0.99 (inactive).
